Measurements taken from the supplement of paper PMC7411054.

Experiments:
Assay in all cases: phenotypically active (imaging signature differs from DMSO and reproducible) at any of 0.3-9 uM (binary (1 = active, 0 = inactive)); higher = active
Settings in all cases: treatment time: 24 h
[1] = tested on: A549-ACTB-RAB5A
Outline: (§1)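 Cells from fifteen gene-edited reporter lines (A549, HepG2 and WPMY1) were treated for 24 h at 0.3, 1, 3 or 9 µM and imaged live, four wells per condition. Features were normalised per well to solvent control wells. A condition deviated if ≥3 of 4 wells passed the 95th percentile of control Euclidean distances and was reproducible if its median replicate Pearson correlation beat the 95th percentile of non-replicates; phenotypic activity needed both.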

[2] = tested on: A549-CANX-COX4
Outline: as §1

[3] = tested on: A549-GM130-SQSTM1
Outline: as §1

[4] = tested on: A549-TP53BP1-CLTA
Outline: as §1

[5] = tested on: A549-TUBA1B-RELA
Outline: as §1

[6] = tested on: HepG2-ACTB-RAB5A
Outline: as §1

[7] = tested on: HepG2-CANX-COX4
Outline: as §1

[8] = tested on: HepG2-GM130-SQSTM1
Outline: as §1

[9] = tested on: HepG2-TP53BP1-CLTA
Outline: as §1

[10] = tested on: HepG2-TUBA1B-RELA
Outline: as §1

[11] = tested on: WPMY1-ACTB-RAB5A
Outline: as §1

[12] = tested on: WPMY1-CANX-COX4
Outline: as §1

[13] = tested on: WPMY1-GM130-SQSTM1
Outline: as §1

[14] = tested on: WPMY1-TP53BP1-CLTA
Outline: as §1

[15] = tested on: WPMY1-TUBA1B-RELA
Outline: as §1

Measured: phenotypically active

C=C(C)[C@@H]1CC[C@]2(C(=O)O)CC[C@]3(C)[C@H](CC[C@@H]4[C@@]5(C)CC[C@H](O)C(C)(C)[C@@H]5CC[C@]43C)[C@@H]12 [betulinic-acid]
inactive: [1] 0 | [2] 0 | [3] 0 | [4] 0 | [5] 0 | [6] 0 | [7] 0 | [8] 0 | [9] 0 | [10] 0 | [11] 0 | [12] 0 | [13] 0 | [14] 0 | [15] 0

CC[C@H](C)C(=O)O[C@H]1C[C@H](O)C=C2C=C[C@H](C)[C@H](CC[C@@H](O)C[C@@H](O)CC(=O)O)[C@H]21 [pravastatin]
inactive: [1] 0 | [2] 0 | [3] 0 | [4] 0 | [5] 0 | [6] 0 | [7] 0 | [8] 0 | [9] 0 | [10] 0 | [11] 0 | [12] 0 | [13] 0 | [14] 0 | [15] 0

COc1cc2ncnc(Oc3cccc(NC(=O)Nc4cc(C(C)(C)C(F)(F)F)on4)c3)c2cc1OC
inactive: [1] 0 | [2] 0 | [3] 0 | [4] 0 | [5] 0 | [6] 0 | [7] 0 | [8] 0 | [9] 0 | [10] 0 | [11] 0 | [12] 0 | [13] 0 | [14] 0 | [15] 0

CC(C)(C)NCC(O)c1ccc(O)c(CO)c1 (stereo not given) [albuterol]
inactive: [1] 0 | [2] 0 | [3] 0 | [4] 0 | [5] 0 | [6] 0 | [7] 0 | [8] 0 | [9] 0 | [10] 0 | [11] 0 | [12] 0 | [13] 0 | [14] 0 | [15] 0

NC(=O)c1cccnc1 [Nicotinamide]
inactive: [1] 0 | [2] 0 | [3] 0 | [4] 0 | [5] 0 | [6] 0 | [7] 0 | [8] 0 | [9] 0 | [10] 0 | [11] 0 | [12] 0 | [13] 0 | [14] 0 | [15] 0

CSc1ccc(C(=O)c2[nH]c(=O)[nH]c2C)cc1 [Enoximone]
inactive: [1] 0 | [2] 0 | [3] 0 | [4] 0 | [5] 0 | [6] 0 | [7] 0 | [8] 0 | [9] 0 | [10] 0 | [11] 0 | [12] 0 | [13] 0 | [14] 0 | [15] 0

O=S(=O)(N[C@H](CO)C(C(F)(F)F)C(F)(F)F)c1ccc(Cl)s1 [begacestat]
inactive: [1] 0 | [2] 0 | [3] 0 | [4] 0 | [5] 0 | [6] 0 | [7] 0 | [8] 0 | [9] 0 | [10] 0 | [11] 0 | [12] 0 | [13] 0 | [14] 0 | [15] 0

CCCCC(=O)O[C@H]1CC[C@H]2[C@@H]3CCc4cc(O)ccc4[C@H]3CC[C@]12C [estradiol valerate]
inactive: [1] 0 | [2] 0 | [3] 0 | [4] 0 | [5] 0 | [6] 0 | [7] 0 | [8] 0 | [9] 0 | [10] 0 | [11] 0 | [12] 0 | [13] 0 | [14] 0 | [15] 0

OC[C@H]1NC[C@H](O)[C@@H](O)[C@@H]1O [1-Deoxynojirimycin]
inactive: [1] 0 | [2] 0 | [3] 0 | [4] 0 | [5] 0 | [6] 0 | [7] 0 | [8] 0 | [9] 0 | [10] 0 | [11] 0 | [12] 0 | [13] 0 | [14] 0 | [15] 0

CCC1(C)OC(=O)N(C)C1=O (stereo not given) [paramethadione]
inactive: [1] 0 | [2] 0 | [3] 0 | [4] 0 | [5] 0 | [6] 0 | [7] 0 | [8] 0 | [9] 0 | [10] 0 | [11] 0 | [12] 0 | [13] 0 | [14] 0 | [15] 0

O=S(=O)(NCCSSCCNS(=O)(=O)c1cc(Cl)ccc1Cl)c1cc(Cl)ccc1Cl
inactive: [1] 0 | [2] 0 | [3] 0 | [4] 0 | [5] 0 | [6] 0 | [7] 0 | [8] 0 | [9] 0 | [10] 0 | [11] 0 | [12] 0 | [13] 0 | [14] 0 | [15] 0
